Compounds with a hit are over-represented: about 19% of the library has one in this group of screens.
TDP1 cell noCPT – qHTS for Inhibitors of human tyrosyl-DNA phosphodiesterase 1 (TDP1): qHTS in cells in absence of CPT | Potency, µM (series often up to 46.2 µM), for inactives: at the highest dose activity change, negative = growth inhibition, most hits filed as inhibitors | AID 686978, 2013 | DT40 Tdp1-/- hTDP1 cells, no CPT, ATP luminescence, 48 h | 420,000 tested, 15% active; also: potency is read from the fitted curve at half-maximal effect; nearly all actives have a fitted effect of over 55% in size
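Chicken DT40 Tdp1-/- cells complemented with human TDP1, screened without camptothecin (DMSO vehicle only), 400 cells/well. Compounds pin-transferred, cells incubated at 37 °C for at least 48 hr. Growth read as ATP-dependent luminescence (CellTiter-Glo, 30 min at RT).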
IL-1B inflam inh – inhibitors of inflammasome signaling (IL-1 beta secretion) | THP-1 LPS/ATP IL-1B secretion, AlphaLISA, 16 h; stronger effect = lower value | activity change, % at 57.5 µM | 360,000 tested, 4.7% active; in the data active = activity change below about -50%; inconclusive = mostly about -30% to -49%
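THP-1 cells pretreated 1 hr with compounds (up to 57.5 uM final), then stimulated with LPS (250 ng/mL final) plus ATP (1.25 mM final); secreted IL-1B measured by AlphaLISA after 16 hr, decreased signal indicating inhibition.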
TDP1 cell CPT – growth inhibition of DT40 Tdp1-/-;hTDP1 cells with camptothecin (screen for TDP1 inhibitors) | chicken DT40 Tdp1-/-;hTDP1 cells + 20 nM CPT, ATP luminescence, 48 h | Potency, µM (top dose mostly 46.2 µM), inactives show top-dose activity change, negative = growth inhibition, most hits filed as inhibitors | 420,000 tested, 12% active | AID 686979; also: potency is read from the fitted curve at half-maximal effect; nearly all actives have a fitted effect of over 55% in size
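Chicken DT40 Tdp1-/- cells complemented with human TDP1, 400 cells/well, exposed to compounds plus 20 nM camptothecin for at least 48 h at 37 C; viability read as ATP content by CellTiter-Glo luminescence.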
uPA surface inh – cell surface uPA generation inhibition | cell surface uPA generation assay, qHTS | Potency, µM (doses to about 38.3 µM), for inactives: at the top dose activity change, negative = inhibition, actives largely listed as inhibitors | 330,000 tested, 0.31% active | AID 540303; active = well fitted inhibition curve with a large enough effect; inconclusive = small, poorly fitted or top-dose-only effect; inactive = no such curve, though single readings can be large or run the other way; tested in mouse RAW 264.7 cells; also: potency is read from the fitted curve at half-maximal effect; nearly all actives have a fitted effect of over 55% in size
HT1080-NT tox – kills 2HG-producing HT-1080-NT fibrosarcoma cells; HT-1080-NT fibrosarcoma viability, CellTiter-Glo ATP luminescence, 48 h; Potency, µM (titrated, usually from 46.1 µM), for the others: at the top dose activity, negative = less viability, actives largely listed as cytotoxic; 360,000 tested, 1.6% active; AID 686970;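 also: NT is the 2HG producing partner of a matched IDH1 knockdown line; potency is read from the fitted curve at half-maximal effect; 0% = DMSO-treated cells and -100% = media-only wells without cells; nearly all actives have a fitted effect of over 55% in size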
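750 cells/well, RPMI + 5% FBS; 2 h settle, compound pin-transfer, 48 h at 37 degrees C. CellTiter-Glo 10 min RT, luminescence. Normalized to DMSO and media-only wells.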
HT1080 IDH1KD tx – HT-1080 IDH1 knockdown cell toxicity (counter line); HT-1080 IDH1 knockdown viability, ATP luminescence, 48 h; Potency, µM (top dose mostly 46.1 µM), inactives show at the highest dose activity, negative = toxicity, hits mostly cytotoxic; 360,000 tested, 2% active; AID 686971;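 also: potency is read from the fitted curve at half-maximal effect; 0% = DMSO wells and -100% = cell-free medium wells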
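Luminescent ATP read-out (CellTiter-Glo, 10 min at room temperature) after 48 h compound exposure at 37 °C gave viability of IDH1-knockdown HT-1080 cells. Activity was normalised to DMSO and cell-free wells, then fitted as concentration-response curves.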
Numbers without * were called inactive. Unless noted, calls follow the shape of the dose curve; as a rule, active = well fitted curve in the direction sought with a large enough effect; inconclusive = small, poorly fitted or top-dose-only effect, or another doubt; inactive = no such curve, though single readings can be large; an effect the other way counts as inactive or inconclusive. Unless noted, % is scaled to controls: 0 for no effect and ±100 for the full control effect.

For COc1ccc(Cl)cc1N1C(=NC(=O)C2CCCCC2)SC2CS(=O)(=O)CC21 (configuration not stated) the results were TDP1 cell noCPT 7.9%, IL-1B inflam inh -0.6, TDP1 cell CPT -11.5%, uPA surface inh -2.8%, HT1080-NT tox 12.9% and HT1080 IDH1KD tx 6.9%.
`COc1ccc(NC(=S)N(CCN(C)C)C(C)c2ccco2)cc1Cl` (configuration not stated) gave TDP1 cell noCPT 16.4µM*, IL-1B inflam inh -1.2, TDP1 cell CPT -25.8%, uPA surface inh -1.4%, HT1080-NT tox -3.7% and HT1080 IDH1KD tx 11.6%.
`O=C(c1cc2sccc2n1Cc1ccccc1)N1CCN(c2nc3ccccc3s2)CC1` gave TDP1 cell noCPT 14.6µM*, IL-1B inflam inh -2.8, TDP1 cell CPT 14.6µM*, uPA surface inh -0.6%, HT1080-NT tox -5.5% and HT1080 IDH1KD tx 8.2µM*.
Screening CC(=O)Nc1ccc2nc(NC(=O)COc3ccccc3Cl)sc2c1 returned TDP1 cell noCPT -13.4%, IL-1B inflam inh 23.6, TDP1 cell CPT 3.0%, uPA surface inh -8.6%, HT1080-NT tox -27.0% and HT1080 IDH1KD tx -3.2%.
`CC(=O)n1c2c(c3ccccc31)OC(N)=C(C#N)C2c1cccc(Cl)c1Cl` (configuration not stated) gave TDP1 cell noCPT 7.31µM*, IL-1B inflam inh 20.1, TDP1 cell CPT 14.6µM*, uPA surface inh inconclusive, HT1080-NT tox inconclusive and HT1080 IDH1KD tx inconclusive.
Screening CC(=O)Nc1ccccc1OCC(=O)NC(C)c1ccccc1 (configuration not stated) returned TDP1 cell noCPT -16.7%, IL-1B inflam inh -4.0, TDP1 cell CPT -23.9%, uPA surface inh 4.2%, HT1080-NT tox 14.5% and HT1080 IDH1KD tx -2.7%.
`COc1cccc(OCCn2cc(C(=O)c3ccco3)c3ccccc32)c1` gave TDP1 cell noCPT 16.4µM*, IL-1B inflam inh -20.7, TDP1 cell CPT 16.4µM*, uPA surface inh -10.6%, HT1080-NT tox -25.1% and HT1080 IDH1KD tx inconclusive.
For Cc1cc(C)n2nc(SCc3cccc(S(=O)(=O)N(C)C)c3)nc2n1 the results were TDP1 cell noCPT 14.6µM*, IL-1B inflam inh 31.4, TDP1 cell CPT inconclusive, uPA surface inh -6.8%, HT1080-NT tox 3.4% and HT1080 IDH1KD tx 1.1%.
CCNc1nc(Oc2ccc(C#N)cc2)cc(C(F)(F)F)n1 was read as TDP1 cell noCPT inconclusive, IL-1B inflam inh -57.5*, TDP1 cell CPT -4.4%, uPA surface inh -4.4%, HT1080-NT tox -14.3% and HT1080 IDH1KD tx -10.9%.
`COc1cc(/C=C(\C#N)C(=O)Nc2ccc(C)cc2)ccc1OCc1cc(=O)n2nc(C)sc2n1` gave TDP1 cell noCPT -11.7% and TDP1 cell CPT -18.6%.
Screening O=C(NC1CCCC1)C(C1CC1)n1c(-c2ccccn2)nc2ccccc21 (configuration not stated) returned TDP1 cell noCPT 7.31µM*, IL-1B inflam inh -4.9, TDP1 cell CPT 9.2µM*, HT1080-NT tox -2.2% and HT1080 IDH1KD tx -7.6%.
Cc1ccccc1NC(=O)Nc1nnc(N(C)Cc2ccccc2)s1 was read as TDP1 cell noCPT 16.4µM* and TDP1 cell CPT inconclusive.
`CCOc1ccc(CCNC(=O)c2cc(=O)[nH]c3ccc(S(=O)(=O)N4CCCCC4)cc23)cc1OCC` gave TDP1 cell noCPT -4.9% and TDP1 cell CPT -1.2%.
CN1CCN(C(=O)c2ccc3c(=O)n(Cc4ccc(Cl)cc4)c(=S)[nH]c3c2)CC1 was read as TDP1 cell noCPT inconclusive, IL-1B inflam inh -1.4, TDP1 cell CPT 20.6µM*, HT1080-NT tox inconclusive and HT1080 IDH1KD tx inconclusive.
`CC1=CC(C)(C)n2c(O)c(C3=NC(=S)NC3=O)c3cc(OC(=O)c4cccc5ccccc45)cc1c32` gave TDP1 cell noCPT 23.1µM*, IL-1B inflam inh -3.6, TDP1 cell CPT inconclusive, uPA surface inh 2.7%, HT1080-NT tox 0.0% and HT1080 IDH1KD tx inconclusive.
Screening Cc1ccc(-n2ncc(Br)c(Br)c2=O)cc1 returned TDP1 cell noCPT 3.66µM*, IL-1B inflam inh -99.1*, TDP1 cell CPT 4.11µM*, uPA surface inh 12.6µM*, HT1080-NT tox 4.61µM* and HT1080 IDH1KD tx 5.17µM*.
COc1cccc(Cn2c(=O)c(C)nc3cnc(N(C)C)nc32)c1 was read as TDP1 cell noCPT inconclusive and TDP1 cell CPT 16.4µM*.
Screening COc1cc(/C=N/NC(=O)c2cccnc2)ccc1OCC(=O)Nc1ccccc1Cl returned TDP1 cell noCPT -25.2%, IL-1B inflam inh 8.3, TDP1 cell CPT -18.4%, uPA surface inh 1.2%, HT1080-NT tox -9.4% and HT1080 IDH1KD tx 2.1%.
CC(=O)N(c1ccc(Cl)cc1)C1SC(=O)N(c2ccccc2)C1=O (configuration not stated) was read as TDP1 cell noCPT inconclusive, TDP1 cell CPT -5.6%, HT1080-NT tox 15.9% and HT1080 IDH1KD tx 18.5%.
COc1ccccc1N1CCN(C(=O)CCCCCn2c(=S)[nH]c3cc4c(cc3c2=O)OCO4)CC1 was read as TDP1 cell noCPT 10.3µM*, IL-1B inflam inh 11.1, TDP1 cell CPT inconclusive, HT1080-NT tox -6.7% and HT1080 IDH1KD tx 2.0%.
`Cc1ccc(OC(=O)CCC(=O)Nc2ccc(C(N)=O)cc2)cc1` gave TDP1 cell noCPT -16.2%, IL-1B inflam inh -4.0, TDP1 cell CPT 28.1%, uPA surface inh 1.9%, HT1080-NT tox 28.6% and HT1080 IDH1KD tx 13.8%.
`CN1CCN(C(c2ccc(F)cc2)c2sc3nc(-c4ccco4)nn3c2O)CC1` (configuration not stated) gave TDP1 cell noCPT -6.6% and TDP1 cell CPT -15.8%.
O=C1/C(=C\c2ccc(O)c(O)c2)SC(=S)N1Cc1ccccc1 was read as TDP1 cell noCPT 18.4µM*, IL-1B inflam inh -87.4*, TDP1 cell CPT 20.6µM*, uPA surface inh -12.4%, HT1080-NT tox inconclusive and HT1080 IDH1KD tx inconclusive.
`CC(=O)c1ccc(NC(=O)CSc2nnc(Cn3cnc4ccccc43)o2)cc1` gave TDP1 cell noCPT 2.3%, IL-1B inflam inh 13.4, TDP1 cell CPT 15.9%, uPA surface inh 5.3%, HT1080-NT tox 12.6% and HT1080 IDH1KD tx 9.7%.
For O=C(Nc1ccc(C(=O)N2CCCCC2)cc1)[C@H]1O[C@@H](n2ccc(=O)[nH]c2=O)[C@H](O)[C@@H]1O the results were TDP1 cell noCPT 3.7%, IL-1B inflam inh -12.3, TDP1 cell CPT 21.9%, HT1080-NT tox 24.8% and HT1080 IDH1KD tx 13.7%.
For CCCCOc1ccc(C2=NC(c3ccccc3)=Nc3ccc(OC)cc3N2)cc1 the results were TDP1 cell noCPT 23.1µM* and TDP1 cell CPT 16.4µM*.
For CN1CCN(S(=O)(=O)c2cccc(C(=O)NCCC3=CCCCC3)c2)CC1 the results were TDP1 cell noCPT inconclusive, IL-1B inflam inh 5.6, TDP1 cell CPT inconclusive, uPA surface inh -4.7%, HT1080-NT tox 18.6% and HT1080 IDH1KD tx -0.5%.
For O=c1c2ccccc2[nH]c(=S)n1CCCN1CCN(c2ccccc2F)CC1 the results were TDP1 cell noCPT inconclusive, IL-1B inflam inh -18.9, TDP1 cell CPT 2.91µM*, uPA surface inh inconclusive, HT1080-NT tox 4.8% and HT1080 IDH1KD tx -21.6%.
Screening O=C(NNC(=O)c1ccc(F)cc1)c1ccncc1 returned TDP1 cell noCPT 7.2%, IL-1B inflam inh 7.3, TDP1 cell CPT 4.3%, uPA surface inh -7.9%, HT1080-NT tox -1.5% and HT1080 IDH1KD tx 12.2%.
